Results filed as inconclusive are left out. A number with no mark means an inactive call. The source made the active and inactive calls. The call rests on the fitted dose curve; in most records, active means well fitted inhibition curve with a large enough effect; inconclusive means small, poorly fitted or top-dose-only effect; inactive means flat fitted curve, though single readings scatter.
Potency means the concentration at half of the fitted maximal effect.

The test system of this assay is C2A. Nature of the assay: qHTS profiling for inhibitors of Plasmodium falciparum proliferation (AID 504749). Further: nearly all actives have a fitted effect of over 60% in size.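 On activity, negative = inhibition: 0% = DMSO vehicle and full inhibition = artemisinin control.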 The note with it: P. falciparum in erythrocytes, SYBR Green DNA, 72 h; series mostly up to 28.7 µM; activity, negative = inhibition: at the top concentration. Summed up:
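SYBR Green fluorescence of parasite DNA, read after lysis and overnight dark incubation, measured growth over 72 h in erythrocyte culture at 0.3% parasitemia and 2.5% hematocrit. Data normalised to DMSO and 0.29 uM artemisinin, with plate-drift correction.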
On to `CN(C)CCN(Cc1ccccc1)c1ccccn1`, for which the “activity, negative = inhibition” value was -8.84%.

With `CC[C@@]1(c2ccccc2)NC(=O)N(C)C1=O`, the “activity, negative = inhibition” value was 2.78%.

Turning to `CCCc1c(OCCCCc2nn[nH]n2)ccc(C(C)=O)c1O`, the “activity, negative = inhibition” value is -11.1%.

Take `OCCN1CCN(CCCN2c3ccccc3Sc3ccc(Cl)cc32)CC1`: the “activity, negative = inhibition” value was -24.4% [at 12.8 µM].

For `CC(CN1c2ccccc2Sc2ccccc21)N(C)C` (stereo unspecified), the “activity, negative = inhibition” value was 2.98%.

On to `CC(C(O)c1ccc(O)cc1)N1CCC(Cc2ccccc2)CC1` (stereo unspecified), for which the Potency was 10 µM (active).

With `Cc1cc(C(C#N)c2ccc(Cl)cc2)c(Cl)cc1NC(=O)c1cc(I)cc(I)c1O` (stereo unspecified), the “activity, negative = inhibition” value is -3.09%.

Regarding `O=S(=O)(O)c1cc(I)c(O)c2ncccc12`, the “activity, negative = inhibition” value is -4.7%.

For `CCCCOC(=O)c1ccc(O)cc1`, the “activity, negative = inhibition” value is -0.533%.

Turning to `CCOC(CN1CCN(CC(C)C(=O)c2ccccc2)CC1)c1ccccc1` (stereo unspecified), the “activity, negative = inhibition” value is -15.3%.

`CCCCCCCCCCCCCCCC(=O)NCCO`: the “activity, negative = inhibition” value is 3.18%.

On to `Cc1ccc(C(C)C)cc2c(C)ccc1-2`, for which the “activity, negative = inhibition” value is -2.36%.

As to `CCCCN1CCCC[C@H]1C(=O)Nc1c(C)cccc1C`, the “activity, negative = inhibition” value was -9.62%.

For the compound `OCc1cc(C(O)CNCCCCCCOCCCCc2ccccc2)ccc1O` (stereo unspecified), the “activity, negative = inhibition” value is -8.38%.

As for `COC(=O)C1=C(C)NC(C)=C(C(=O)OC)C1c1ccccc1[N+](=O)[O-]`, the “activity, negative = inhibition” value is 1.01%.

Take `CN1CCN(C2Cc3ccccc3Sc3ccc(Cl)cc32)CC1` (stereo unspecified): the “activity, negative = inhibition” value was -18.5%.

As for `[Cl][In]([Cl])[Cl]`, the “activity, negative = inhibition” value is -24.4%.

As for `Cc1c(Cl)cccc1Nc1ccccc1C(=O)O`, the “activity, negative = inhibition” value is -5.56%.

For the compound `Cc1cc(N)c2ccccc2[n+]1CCCCCCCCCC[n+]1c(C)cc(N)c2ccccc21`, the Potency was 0.282 µM (active).

In the case of `CC1=C(CC(=O)O)c2cc(F)ccc2/C1=C\c1ccc(S(C)=O)cc1` (stereo unspecified), the “activity, negative = inhibition” value was -10.4%.

On to `CC(C)(C)NCC(O)COc1ccc(NC(=O)NC2CCCCC2)cc1` (stereo unspecified), for which the “activity, negative = inhibition” value was 0.457%.

Regarding `O=C1NS(=O)(=O)c2ccccc21`, the “activity, negative = inhibition” value is -8.04%.

Regarding `NC1CCN(c2cccc(Cl)n2)CC1`, the “activity, negative = inhibition” value was -18.7%.

Turning to `CNCCCC1c2ccccc2C=Cc2ccccc21`, the “activity, negative = inhibition” value is -12% [at 12.8 µM].

Turning to `Cc1ccc2nc(N)[nH]c(=O)c2c1Sc1ccncc1`, the Potency is 11.2 µM (active).

Consider `CNC(=O)Oc1ccc2c(c1)[C@]1(C)CCN(C)[C@@H]1N2C`, for which the Potency was 1.78 µM (active).

The values above are taken from PubChem BioAssay (NCATS).
